Hit rate of the full screen: of about 39,000 compounds, about 1,500 (3.8%) were called active. For the sample, actives were picked, then their nearest neighbours and some compounds at random.

For the experiment, the system named is HSkMC (human skeletal muscle cells). Nature of the experiment: cytotoxicity call (relative viability < 0.9). Particulars: 10 µM.
`C[C@H]1CN([C@@H](C)CO)C(=O)c2cc(NC(=O)Nc3ccccc3)ccc2O[C@H]1CN(C)C(=O)Nc1cccc2ccccc12`: the cytotoxicity call is “inactive”.
As for `C[C@@H]1CN([C@@H](C)CO)C(=O)Cc2cc(NC(=O)Nc3ccc(C(F)(F)F)cc3)ccc2O[C@@H]1CN(C)S(C)(=O)=O`, the cytotoxicity call is “inactive”.
With `C[C@H](CO)N1C[C@H](C)[C@H](CN(C)Cc2ccc(C(F)(F)F)cc2)Oc2ccc(NC(=O)Cc3ccccc3)cc2C1=O` the entry was “inactive”.
Next, `COc1ccc(S(=O)(=O)N(C)C[C@@H]2Oc3cc(C#CC4CC4)ccc3S(=O)(=O)N([C@@H](C)CO)C[C@@H]2C)cc1`: “inactive”; `C[C@@H]1CN([C@@H](C)CO)C(=O)c2cccc(NS(=O)(=O)c3cn(C)cn3)c2O[C@H]1CN(C)C(=O)Nc1ccc2c(c1)OCO2`: “inactive”.
Consider `C[C@@H]1CN([C@@H](C)CO)S(=O)(=O)c2ccc(/C=C/c3ccccc3)cc2O[C@@H]1CN(C)C(=O)Nc1cc(F)ccc1F`, for which the cytotoxicity call was “inactive”.
With `C[C@H]1CN([C@@H](C)CO)C(=O)c2cc(NC(=O)Cn3cnnn3)ccc2O[C@H]1CN(C)C(=O)Nc1ccc(C(F)(F)F)cc1` the entry was “inactive”; with `C[C@@H]1CCCCO[C@H](CN(C)Cc2ccc(C(F)(F)F)cc2)[C@H](C)CN([C@H](C)CO)C(=O)c2cc(NC(=O)Nc3ccc4c(c3)OCO4)ccc2O1`, “inactive”; with `CCOC(=O)c1ccc(O)cc1`, “inactive”.
Next, `C[C@H]1CN([C@@H](C)CO)C(=O)Cc2cc(NC(=O)Nc3ccc(C(F)(F)F)cc3)ccc2O[C@H]1CN(C)Cc1ccc(C(F)(F)F)cc1`: “active”; `O=C1CN(S(=O)(=O)Cc2ccccc2)C[C@H]2[C@@H](c3ccc(C#Cc4ccc(F)cc4)cc3)[C@@H](CO)N12`: “inactive”.
Regarding `C[C@H]1CN([C@@H](C)CO)C(=O)Cc2cc(NC(=O)C3CC3)ccc2O[C@H]1CN(C)S(=O)(=O)c1ccc(F)cc1`, the cytotoxicity call was “inactive”.
Next, `C[C@H]1CN([C@@H](C)CO)C(=O)c2cc(NC(=O)Cc3cn(C)c4ccccc34)ccc2O[C@H]1CN(C)Cc1ccc(Oc2ccccc2)cc1`: “inactive”; `Cc1ccc(S(=O)(=O)Nc2ccc3c(c2)CC(=O)N([C@@H](C)CO)C[C@@H](C)[C@@H](CN(C)Cc2ccc(C(F)(F)F)cc2)O3)cc1`: “active”; `C[C@@H]1CCCCO[C@H](CN(C)Cc2ccccc2)[C@H](C)CN([C@H](C)CO)C(=O)c2cc(NC(=O)Nc3cccc4ccccc34)ccc2O1`: “active”.
For `O=C(CCCCCCC(=O)N/N=C/c1cc(I)cc(I)c1O)NO`, the cytotoxicity call was “active”.
With `C[C@@H]1CN([C@H](C)CO)C(=O)c2cc(NC(=O)Nc3ccc(C(F)(F)F)cc3)ccc2O[C@@H](C)CCCCO[C@H]1CN(C)C(=O)c1ccccc1` the entry was “active”; with `C[C@@H]1CCCCO[C@@H](CN(C)S(=O)(=O)c2ccccc2)[C@H](C)CN([C@@H](C)CO)C(=O)c2cc(NS(=O)(=O)c3cn(C)cn3)ccc2O1`, “inactive”.
Next, `C[C@H](CO)N1C[C@H](C)[C@H](CN(C)S(=O)(=O)c2ccccc2F)Oc2cc(C#Cc3ccccc3)ccc2S1(=O)=O`: “inactive”; `Nc1nnc(CC(=O)O)[nH]1`: “inactive”; `C[C@@H]1CN([C@@H](C)CO)C(=O)c2cc(NC(=O)Nc3ccccc3)ccc2O[C@@H](C)CCCCO[C@@H]1CN(C)Cc1ccc(C(F)(F)F)cc1`: “inactive”.
Next, `C[C@@H]1CN([C@H](C)CO)C(=O)CCCn2nncc2CO[C@@H]1CN(C)S(=O)(=O)c1ccc(Oc2ccccc2)cc1`: “inactive”; `CNC(=O)Nc1ccc(-c2nc(N3C[C@H]4CC[C@@H](C3)O4)c3cnn(C4CCC5(CC4)OCCO5)c3n2)cc1`: “active”.
On to `C[C@@H]1CN([C@@H](C)CO)C(=O)Cc2cc(NC(=O)Nc3ccc(F)cc3)ccc2O[C@@H]1CN(C)Cc1ccc(-c2ccccc2)cc1`, for which the cytotoxicity call was “inactive”.
With `OC[C@H]1O[C@H](n2cnc3cncnc32)[C@@H](O)[C@@H]1O` the entry was “active”.
On to `COc1ccc(S(=O)(=O)N2C[C@H](O)COC[C@@H]3O[C@H](CC(=O)N[C@@H]4CCN(Cc5ccccc5)C4)CC[C@H]32)cc1`, for which the cytotoxicity call is “inactive”.
With `CC(C)NC(=O)Nc1ccc2c(c1)C(=O)N([C@@H](C)CO)C[C@@H](C)[C@@H](CN(C)S(C)(=O)=O)OCCCC[C@@H](C)O2` the entry was “inactive”; with `CC[C@@H](C)CCCCC(=O)N[C@@H](CCN)C(=O)N[C@H](C(=O)N[C@@H](CCN)C(=O)N[C@H]1CCNC(=O)[C@H]([C@@H](C)O)NC(=O)[C@H](CCN)NC(=O)[C@H](CCN)NC(=O)[C@H](CC(C)C)NC(=O)[C@@H](Cc2ccccc2)NC(=O)[C@@H](CCN)NC1=O)[C@@H](C)O`, “inactive”; with `C[C@@H]1CCCCO[C@@H](CN(C)C(=O)C2CCCCC2)[C@@H](C)CN([C@@H](C)CO)C(=O)c2cc(NC(=O)Cc3ccccc3)ccc2O1`, “inactive”.
Regarding `C[C@@H]1CN([C@@H](C)CO)C(=O)Cc2cc(NC(=O)Nc3cccc4ccccc34)ccc2O[C@@H]1CN(C)S(=O)(=O)c1cccs1`, the cytotoxicity call was “inactive”.
Next, `C[C@@H]1CN([C@H](C)CO)C(=O)c2cc(NC(=O)Nc3cccc4ccccc34)ccc2O[C@H]1CN(C)Cc1ccc(Oc2ccccc2)cc1`: “inactive”; `C[C@@H]1CN([C@H](C)CO)C(=O)c2cc(NC(=O)Nc3ccccc3)ccc2O[C@@H]1CN(C)C(=O)Nc1ccc(C(F)(F)F)cc1`: “inactive”.
With `C[C@@H]1CN([C@@H](C)CO)C(=O)Cc2cc(NC(=O)Nc3ccccc3)ccc2O[C@@H]1CN(C)Cc1ccc(Oc2ccccc2)cc1` the entry was “active”; with `CCOC(=O)/C=C/C(=O)N1CCC=CC1=O`, “active”; with `COc1ccc(NC(=O)Nc2ccc3c(c2)C(=O)N([C@@H](C)CO)C[C@@H](C)[C@H](CN(C)Cc2ccc(C(F)(F)F)cc2)O3)cc1`, “inactive”.
Next, `Cc1noc(C)c1S(=O)(=O)N(C)C[C@H]1OCCCC[C@@H](C)Oc2ccc(NC(=O)Nc3ccccc3)cc2C(=O)N([C@H](C)CO)C[C@@H]1C`: “inactive”; `C[C@@H]1CCCCO[C@H](CN(C)C(=O)Nc2ccc3c(c2)OCO3)[C@@H](C)CN([C@@H](C)CO)C(=O)c2cc(NS(=O)(=O)c3cccs3)ccc2O1`: “inactive”; `C[C@H](CO)N1C[C@H](C)[C@@H](CN(C)C(=O)Cc2ccccc2)OCCCC[C@H](C)Oc2ccc(NC(=O)Nc3ccc(C(F)(F)F)cc3)cc2C1=O`: “inactive”.
As for `COc1cc2nccc(Oc3ccc(NC(=O)C4(C(=O)Nc5ccc(F)cc5)CC4)cc3)c2cc1OC`, the cytotoxicity call was “active”.
With `NC(=O)[C@H]1[C@@H]2C(=O)O[C@@H](c3ccccc3)[C@@H](c3ccccc3)N2[C@@H](c2ccc(O)cc2)[C@]12C(=O)Nc1ccc(C#CC3(O)CCCCCC3)cc12`, the cytotoxicity call is “inactive”.
With `Cc1ccc(S(=O)(=O)N(C)C[C@@H]2Oc3ccc(NC(=O)Nc4ccc(C(F)(F)F)cc4)cc3CC(=O)N([C@H](C)CO)C[C@@H]2C)cc1`, the cytotoxicity call is “active”.
Next, `C[C@@H]1CN([C@@H](C)CO)C(=O)c2cc(NS(=O)(=O)c3ccc(Cl)cc3)ccc2O[C@@H](C)CCCCO[C@H]1CN(C)C(=O)C1CCCCC1`: “inactive”.
Next, `C[C@H](CO)N1C[C@H](C)[C@H](CN(C)Cc2ccc3c(c2)OCO3)Oc2ccc(NC(=O)Nc3ccc(C(F)(F)F)cc3)cc2C1=O`: “active”.
Next, `CNc1nc(OCC#N)nc(N2CCCCC2)n1`: “inactive”; `C[C@H](CO)N1C[C@H](C)[C@H](CN(C)S(=O)(=O)c2cn(C)cn2)Oc2ccc(NC(=O)CCCCCC(=O)Nc3ccccc3N)cc2C1=O`: “inactive”; `CCCN(C)C[C@H]1OCCCC[C@@H](C)Oc2ccc(NC(=O)Nc3ccc(F)cc3)cc2C(=O)N([C@@H](C)CO)C[C@H]1C`: “inactive”.
In the case of `COc1ccc2c3c([nH]c2c1)[C@@H](CO)N(C[C@]13CCN(CC1)Cc1ccc(cc1)F)C(=O)Nc1ccc(cc1)F`, the cytotoxicity call is “active”.
Take `C[C@H](CO)N1C[C@H](C)[C@@H](CN(C)Cc2ccc(C(F)(F)F)cc2)Oc2ccc(NS(=O)(=O)c3ccc(Cl)cc3)cc2CC1=O`: the cytotoxicity call is “inactive”.
For the compound `C[C@H]1CN([C@@H](C)CO)C(=O)c2cccc(NS(=O)(=O)c3ccc(F)cc3)c2O[C@@H]1CN(C)S(=O)(=O)c1cn(C)cn1`, the cytotoxicity call is “inactive”.
In the case of `CC(C)(O)CC(=O)NCCn1ccc2ncnc(Nc3ccc(Oc4cccc(C(F)(F)F)c4)c(Cl)c3)c21`, the cytotoxicity call was “inactive”.
With `C[C@@H]1CN([C@H](C)CO)C(=O)c2cc(NC(=O)Nc3ccc(C(F)(F)F)cc3)ccc2O[C@@H](C)CCCCO[C@H]1CN(C)Cc1ccc2c(c1)OCO2` the entry was “active”.
With `C[C@@H]1CCCCO[C@H](CN(C)Cc2ccc(C(F)(F)F)cc2)[C@@H](C)CN([C@H](C)CO)C(=O)c2cc(NC(=O)NC3CCCCC3)ccc2O1` the entry was “inactive”.
With `Cc1noc(C)c1S(=O)(=O)Nc1ccc2c(c1)C(=O)N([C@H](C)CO)C[C@H](C)[C@@H](CN(C)S(=O)(=O)c1ccccc1)O2` the entry was “inactive”; with `COC1=C(OC)C(=O)C(C/C=C(\C)CC/C=C(\C)CC/C=C(\C)CC/C=C(/C)CC/C=C(\C)CC/C=C(\C)CC/C=C(\C)CC/C=C(\C)CC/C=C(\C)CCC=C(C)C)=C(C)C1=O`, “inactive”.
On to `COc1ccc(NC(=O)Nc2ccc3c(c2)CC(=O)N([C@@H](C)CO)C[C@@H](C)[C@@H](CN(C)Cc2ccc(Cl)c(Cl)c2)O3)cc1`, for which the cytotoxicity call was “inactive”.
With `C[C@H](CO)N1C[C@H](C)[C@H](CN(C)S(=O)(=O)c2ccc(-n3cccn3)cc2)OCc2cn(nn2)CCCC1=O` the entry was “inactive”; with `COCCOC(=O)C1=C(C)NC(C)=C(C(=O)OC(C)C)C1c1cccc([N+](=O)[O-])c1` (stereo unspecified), “inactive”; with `COc1ccc(C(=O)NCc2ccc(OCCN(C)C)cc2)cc1OC`, “inactive”.
Take `CCc1c(Cl)c(O)c(Cl)c(O)c1C(=O)O[C@H]1[C@H](O)[C@H](OC)[C@H](OC/C2=C\C=C\C[C@H](O)/C(C)=C/[C@H](CC)[C@@H](O[C@@H]3OC(C)(C)[C@@H](OC(=O)C(C)C)[C@H](O)[C@@H]3O)/C(C)=C/C(C)=C/C[C@@H]([C@@H](C)O)OC2=O)O[C@@H]1C`: the cytotoxicity call is “active”.
Next, `C[C@H]1CN([C@@H](C)CO)S(=O)(=O)c2ccc(C#CC3CC3)cc2O[C@@H]1CN(C)Cc1ccc(F)cc1`: “active”.
Next, `COc1ccc2c3c([nH]c2c1)[C@@H](CO)N(C[C@]13CCN(CC1)S(=O)(=O)c1cn(cn1)C)C(=O)Nc1ccc(cc1)F`: “inactive”.
